Screening results (PubChem)
RBX1-CUL1 inh = blocks human RBX1-Cullin-1 di-ubiquitin formation; P62877+Q13616; in vitro K48 di-Ub FRET, acceptor:donor ratio, 45 min; hit rate 0.6% among 140,000; inhibition, % at 10 µM; AID 1347404; in the data active = inhibition above about 25%
Target sequence (P62877 whole entry, looked up): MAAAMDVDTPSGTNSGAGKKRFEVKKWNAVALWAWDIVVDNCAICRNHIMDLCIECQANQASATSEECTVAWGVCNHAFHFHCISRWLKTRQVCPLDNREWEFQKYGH
Target sequence (Q13616 whole entry, looked up): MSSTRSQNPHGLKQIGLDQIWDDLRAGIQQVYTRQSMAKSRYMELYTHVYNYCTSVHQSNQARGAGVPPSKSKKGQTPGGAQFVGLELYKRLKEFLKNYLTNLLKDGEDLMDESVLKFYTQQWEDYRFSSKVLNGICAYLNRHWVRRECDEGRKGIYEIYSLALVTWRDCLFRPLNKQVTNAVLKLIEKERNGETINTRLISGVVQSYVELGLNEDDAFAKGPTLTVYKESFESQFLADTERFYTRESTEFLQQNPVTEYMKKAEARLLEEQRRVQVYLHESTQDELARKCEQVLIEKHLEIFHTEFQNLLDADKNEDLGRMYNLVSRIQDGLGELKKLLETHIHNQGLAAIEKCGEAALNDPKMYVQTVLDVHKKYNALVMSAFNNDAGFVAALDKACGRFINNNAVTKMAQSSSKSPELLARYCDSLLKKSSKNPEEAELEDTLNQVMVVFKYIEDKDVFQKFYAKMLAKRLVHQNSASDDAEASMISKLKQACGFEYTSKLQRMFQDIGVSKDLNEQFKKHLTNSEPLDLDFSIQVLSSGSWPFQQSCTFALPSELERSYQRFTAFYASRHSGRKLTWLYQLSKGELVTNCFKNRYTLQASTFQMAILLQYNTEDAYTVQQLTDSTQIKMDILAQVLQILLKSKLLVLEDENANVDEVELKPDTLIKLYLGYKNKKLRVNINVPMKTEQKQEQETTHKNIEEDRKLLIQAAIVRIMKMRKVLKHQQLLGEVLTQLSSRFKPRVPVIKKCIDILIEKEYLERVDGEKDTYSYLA
A number is an active result; – = inactive. This is one part of a sample in which hits are shown more often than they occur.

SMILES | RBX1-CUL1 inh
CCOc1ccc(C2C(C(=O)c3cc4ccccc4o3)C(=O)C(=O)N2c2nnc(SCc3ccccc3F)s2)cc1OC (stereo not drawn) | –
CNCc1ccc(OCc2ccc(Cl)cc2Cl)cc1 | –
CN(CCC1CCOCC1)C(=O)c1cc(Cn2ccc3ccccc32)[nH]n1 | –
CCCC(=O)N1CCN(c2ccccn2)CC1 | –
C=CCN1C(=O)/C(=C/c2c(OCc3ccccc3C#N)ccc3ccccc23)C(=O)NC1=S | –
Nc1sccc1C(=O)c1ccccc1 | –
Cc1cc(C(F)(F)F)n2nc(N)c(N=Nc3ccccc3)c2n1 | –
O=c1nc2c3c4c(sc3ncn2c2ccccc12)CCC4 | –
Cc1ccccc1COc1ccc(Br)cc1/C=C1\C(=O)NN(c2ccccc2)C1=O | 49.5
CN=C1CC=C(Br)C=C(C(=O)/C=C/c2ccc(Cl)cc2)C1=O | 63.4
CCn1c(SCc2cccc(Br)c2)nc2ccccc2c1=O | –
CC(=O)c1c(C)sc2c1ccc1ccccc12 | –
Cc1ccccc1N/N=C/c1ccc(-c2ccc(Br)cc2)o1 | –
O=C1C(=O)C(c2ccc(Br)cc2)Oc2c1ccccc2=O (stereo not drawn) | –
Cc1cc(/C=C2/C(=O)NC(=S)N(c3cccc(F)c3)C2=O)c(C)n1-c1ccccc1 | –
COc1ccc(C2C3=C(N=c4s/c(=C/c5ccc(OCc6cccc(C(=O)O)c6)c(OC)c5)c(=O)n42)c2ccccc2CC3)cc1 (stereo not drawn) | 42.9
CC(C)OC(=O)c1ccc(-c2ccc(/C=C3/C(=O)NN(c4ccccc4)C3=O)o2)cc1 | –
OC1(CC#CCN2CCCCCC2)c2ccccc2-c2ccccc21 | –
O=C1N(CC2CC2)CCCC1(O)CN1CCC(O)(c2ccccc2)CC1 (stereo not drawn) | –
Cc1cc(C(=O)O)ccc1-c1ccc(/C=C2/SC(=O)N(C(C)C)C2=O)o1 | 64
O=C1NN(c2ccccc2)C(=O)/C1=C/c1ccc(OCc2ccc(Cl)c(Cl)c2)cc1 | –
Cc1cc(C)nc(CNc2nncc(-c3cc4ccccc4o3)n2)n1 | –
CCn1c(-c2ccccc2)nn(CN2CCCCCC2)c1=S | –
CCOc1cccc(CNc2ccc(O)cc2)c1OCc1ccc(Cl)cc1Cl | 53.4
COc1ccccc1OCCn1c(SCCO)nc2ccccc21 | –
SMILES | RBX1-CUL1 inh
CN1C(=O)C(C=NCc2ccccc2)c2ccccc21 (stereo not drawn) | –
CCCCC(=O)Nc1ccc(Cl)cc1 | –
COc1ccc(-c2cc(C(F)(F)F)nc(SCC(=O)Nc3ccc(OC)cc3OC)n2)cc1 | –
COC1=CCCSC1=Nc1ccccc1 | 30
CCOC(=O)C1=C(C)N=c2s/c(=C/c3ccc(O)cc3)c(=O)n2C1c1cc(OC)ccc1OC (stereo not drawn) | –
COC(=O)/C(=C1/C(=O)N(c2ccccc2)N=C1C)C(F)(F)F | 39
O=C1OC(Cc2ccncc2)C(=O)C1=C1SCCCS1 (stereo not drawn) | –
O=C(Nc1ccccc1Br)c1ccc(CN2CCCCC2)cc1 | –
Cc1oc(-c2ccc(NC(=O)Cc3ccccc3)cc2)nc1CNC(=O)CCC(C)C | –
Cc1cccc(N2C(=O)/C(=C/c3cccn3-c3ccc(Cl)cc3)C(=O)NC2=S)c1C | –
CN1CC=C2C(C#N)C(=N)C(C#N)(C#N)[C@H](c3ccccc3F)[C@H]2C1 (stereo partly drawn) | –
CCOC(=O)c1cnc2c(C(F)(F)F)cccc2c1Nc1cccc(C(F)(F)F)c1 | –
Cc1cccc(OCC(=O)NNC(=O)CCCCC(=O)NNC(=O)COc2cccc(C)c2)c1 | –
O=C(O)c1cccc(-c2ccc(/C=C3\SC(=S)N(c4cccc(F)c4)C3=O)o2)c1 | 94.0
N=CC1Nc2ccccc2C1=O (stereo not drawn) | 31.1
Oc1ccc(NCc2cccc(OCc3ccc(Cl)cc3Cl)c2)cc1 | 38.8
Cc1ccccc1CS(=O)(=O)N1CCN(c2ccccc2)CC1 | –
CC(=O)c1ccccc1-c1ccccc1C(C)=O | –
CC1C(c2ccc(F)cc2)NC(c2ccc(F)cc2)CC1(C)O (stereo not drawn) | –
CC(=O)n1c(=O)c2cc3ccccc3cc2c(=O)n1C(C)=O | –
CCc1ccccc1NC(=O)c1ccc([N+](=O)[O-])o1 | –
Cc1ccc2nc(CCC(C)C3CCC4C5CC[C@@H]6CC(O)CC[C@]6(C)C5CC[C@]34C)[nH]c2c1 (stereo partly drawn) | –
O=C(O)c1ccc(N2N=C(c3ccccc3)/C(=C/c3ccccc3)C2=O)cc1 | –
CC1CCN(CN2C(=O)C(=O)c3ccccc32)CC1 | –
CCN1CC=C2C(C#N)C(=N)C(C#N)(C#N)[C@H](c3ccc4c(c3)OCO4)[C@H]2C1 (stereo partly drawn) | –
CC(C)CN1CCC(C2CCN(C(=O)CCc3ccco3)C2)CC1 (stereo not drawn) | –
